Source: PubChem BioAssay (National Center for Advancing Translational Sciences (NCATS))
POLK inh = inhibitors of human DNA polymerase kappa | 0.53% of 400,000 active | AID 588579 | Potency, µM (series often up to 107 µM), for the others: at the highest dose activity, negative = inhibition, usual class: inhibitors | Q9UBT6 | purified Pol kappa, fluorescent DNA synthesis assay, 10 min; also: potency is read from the fitted curve at half-maximal effect; % is scaled to controls: 0 for no effect and ±100 for the full control effect
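10 nM Pol kappa was preincubated with compounds for 15 min at room temperature. Reaction started with 50 nM (final) substrate. Fluorescence read kinetically at 0 and 10 min.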
Pol beta inh = DNA polymerase beta (human) inhibition. P06746. Pol beta primer extension/strand displacement, fluorescence kinetic. Potency, µM (doses to about 114 µM), without a hit: at the highest dose activity change, negative = inhibition, hits mostly inhibitors. 1.3% of 340,000 active. AID 485314; also: potency is read from the fitted curve at half-maximal effect; % is scaled to controls: 0 for no effect and ±100 for the full control effect
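Kinetic readout of DNA synthesis with strand displacement by Pol beta. Compound and 10 nM enzyme sit 15 min at room temperature; 50 nM substrate starts the reaction, read immediately and at 10 min.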
PI5P4Ka inh = inhibitors of human PI5P4K alpha | 1.2% of 330,000 active | PI5P4Kalpha enzyme, ADP-Glo luminescence, 60 min; stronger effect = lower value | AID 652105 | P48426 | max response, %; active = max response of -50% or lower; inconclusive = between -30% and -50%; inactive = -30% or higher; also: value at the top dose of about 77 µM; % is scaled to controls: 0 for no effect and ±100 for the full control effect
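ADP-Glo luminescence end-point read after a 60 min room-temperature kinase reaction of PI5P4Kalpha plus substrate, initiated with ATP at 5 microM final. Buffer: 0.038 M HEPES pH 7.4, EGTA, 0.1% CHAPS, 5% DMSO.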
PI4K2A block = inhibitors of human PI4K2A | purified PI4K2A, ADP-Glo luminescence, 1 h; stronger effect = lower value | 0.13% of 420,000 active | activity change, negative = inhibition, % at 76.9 µM; in the data active = activity change below about -50%; inconclusive = mostly about -30% to -49%;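 also: -100% = wells without enzyme as full effect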
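ADP-Glo luminescence measured ADP generated by PI4K2A enzyme (4 ug/mL before mixing) with 1.2 mM PI substrate (pre-mix) and 300 microM ATP (pre-mix). Tris pH7.5 buffer with MgCl2, Triton X-100; 1 h reaction at ambient temperature.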
POLH inh = blocks human DNA polymerase eta activity; AID 588591; 1.2% of 390,000 active; recombinant Pol eta, fluorescent DNA replication assay; Potency, µM (titrated, usually from 114 µM), for the others: at the top dose activity change, negative = inhibition, usual class: inhibitors; also: potency is read from the fitted curve at half-maximal effect; % is scaled to controls: 0 for no effect and ±100 for the full control effect
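Pol eta at 10 nM preincubated with compounds 15 min at room temperature; reaction started with fluorescent substrate (50 nM final) and read kinetically at 0 and 10 min.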
Pol iota inh = blocks human DNA polymerase iota activity; Q9UNA4; Potency, µM (titrated, usually from 115 µM), for inactives: at the highest dose activity, negative = inhibition, actives largely listed as inhibitors; Pol iota fluorescent replication assay, 10 min; 1% of 390,000 active; AID 588590; also: potency is read from the fitted curve at half-maximal effect
Target sequence (Q9UNA4 whole entry, looked up): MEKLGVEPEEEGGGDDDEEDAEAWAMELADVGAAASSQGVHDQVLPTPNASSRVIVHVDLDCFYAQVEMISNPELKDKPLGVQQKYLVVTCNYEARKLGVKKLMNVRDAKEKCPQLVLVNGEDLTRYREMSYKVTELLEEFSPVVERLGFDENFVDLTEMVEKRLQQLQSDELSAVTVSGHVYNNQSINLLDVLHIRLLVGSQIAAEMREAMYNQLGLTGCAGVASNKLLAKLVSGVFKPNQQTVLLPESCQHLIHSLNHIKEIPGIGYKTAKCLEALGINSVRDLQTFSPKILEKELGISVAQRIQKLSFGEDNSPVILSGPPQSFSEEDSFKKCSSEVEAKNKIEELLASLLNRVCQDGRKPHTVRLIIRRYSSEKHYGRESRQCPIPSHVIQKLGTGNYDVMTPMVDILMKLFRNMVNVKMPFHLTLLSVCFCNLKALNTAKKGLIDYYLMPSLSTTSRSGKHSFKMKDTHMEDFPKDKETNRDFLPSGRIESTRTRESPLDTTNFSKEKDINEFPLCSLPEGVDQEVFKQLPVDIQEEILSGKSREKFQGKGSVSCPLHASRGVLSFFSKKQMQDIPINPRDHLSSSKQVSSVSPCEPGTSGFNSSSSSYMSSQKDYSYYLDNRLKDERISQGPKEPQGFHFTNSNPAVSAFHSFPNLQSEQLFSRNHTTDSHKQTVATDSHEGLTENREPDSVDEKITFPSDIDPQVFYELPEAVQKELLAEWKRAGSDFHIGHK
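Fluorescent replication assay read twice, at 0 min and 10 min after adding 50 nM (final) substrate. Enzyme (10 nM) and compounds were first incubated 15 min at room temperature; enzyme-free buffer wells were negative controls.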
* marks the source's active call; other numbers are inactive results; ? = inconclusive; . = no result given; [ ] = remark or other dose. Rows were chosen to be rich in hits. Some 2.8% of all compounds tested hit in one or more screens of this group. Unless noted, calls follow the shape of the dose curve; as a rule, active = well fitted inhibition curve with a large enough effect; inconclusive = small, poorly fitted or top-dose-only effect, or another doubt; inactive = no such curve, though single readings can be large or run the other way.

SMILES	POLK inh	Pol beta inh	PI5P4Ka inh	PI4K2A block	POLH inh	Pol iota inh
N#Cc1c(NC(=O)c2ccccc2)sc2c1CCCCC2	-18.1%	10.2%	6.2	-8.4	-7.5%	8.0%
Cc1ccc(C)c(S(=O)(=O)Nc2cc(SCC(=O)O)c(O)c3ccccc23)c1	-22.5%	79.4µM*	?	?	22.4µM*	8.91µM*
Cc1ccc(NC(=O)N2CCC(n3c(C)nc4cccnc43)CC2)c(Cl)c1	-7.6%[60.1 µM]	4.9%	.	-3.7	-16.8%	4.5%
O=C(CCl)N(c1ccccc1)c1ccccc1	-3.0%	?	2.5	27.2	-15.6%	19.1%
CNC(=O)C1(C(F)(F)F)CC(CCCO)CCCO1 (stereo not drawn)	-21.9%	.	.	.	.	-10.1%
NS(=O)(=O)c1ccc(N=Nc2ccc(O)c3ncccc23)cc1	4.1%	-25.0%	-79.4*	?	?	-12.0%
O=C(COC(=O)c1ccc2ncsc2c1)NC(=O)C1CCCCC1	-26.1%	.	.	.	.	70.8µM*
O=c1c2ccccc2sn1-c1ccc(S(=O)(=O)N2CCCC2)cc1	-11.9%	-18.2%	.	-2.5	3.9%	-11.5%
CCOc1ccc(-c2c(C)nn3c(C)c(C(=O)Nc4cc(C)cc(C)c4)cnc23)cc1OCC	20.0%	-6.2%	.	0.7	.	?
COc1ccc(/C=N/NC(=O)c2cc3cc(OC)c(OC)cc3[nH]2)cc1	-76.2%	6.31µM*	7.9	-4.4	?	-21.9%
NC(=O)CC[C@@H]1NC(=O)[C@H](CO)NC(=O)c2cc([N+](=O)[O-])cc(I)c2NCCC[C@@H](C(N)=O)NC(=O)[C@H](Cc2ccc(O)cc2)NC1=O	-12.4%	-0.4%	-14.5	-10.3	89.1µM*	?
COc1ccc(OC)c(/C=C/c2ccccc2)c1	-6.8%	.	.	.	.	11.5%
Cc1n[nH]c(C)c1Sc1ccccc1[N+](=O)[O-]	-9.0%	-26.6%	-1.4	4.7	-21.2%	107.6%
CC1CC1C(=O)OCC(=O)Nc1ccc2[nH]c(=O)[nH]c2c1 (stereo not drawn)	-21.7%	25.1µM*	-4.5	-8.6	50.1µM*	39.8µM*
C=C1NN(C)C(=O)N1c1ccc(OC)cc1	-8.1%	.	.	.	.	41.7%
CCCC(CCC)C(=O)Nc1cc(-c2cn3cccnc3n2)ccc1OC	-8.5%[60.1 µM]	31.7%	.	-5.9	-3.9%	-4.0%
Cc1cc(C(=O)Nc2sc3c(c2C#N)CCC3)no1	-42.3%	?	.	4.8	79.4µM*	?
Oc1ccc(CCNCCCCCCNCCc2ccccc2)cc1O	.	.	.	-2.8	.	.
C#Cc1ccc([C@@H]2C=C(C(=O)O)O[C@H](OCc3ccc(CO)cc3)C2)cc1	?	22.4µM*	-1.8	-1.9	39.8µM*	?
Cc1ccc(OCC(=O)Nc2ccc3c(c2)C(=O)NC3=O)cc1	4.1%	31.6µM*	0.9	-3.2	-5.3%	-7.5%
CCOc1cccc(NC(=O)/C(C#N)=C\c2cn(CC(=O)O)c3ccccc23)c1	0.3%	50.1µM*	-23.3	-3.1	?	-2.1%
Cc1ccc(S(=O)(=O)Nc2nc(-c3ccccc3)cs2)cc1	-0.6%	6.0%	-9.6	-1.3	11.4%	84.7%
CCOc1ccc(-n2c(=S)sc3c(=O)[nH]c(SCC(=O)NCc4ccco4)nc32)cc1	-32.0%	35.5µM*	.	-7.4	56.2µM*	?
c1cnc2c(c1)ccc1cccnc12	-5.5%[60.1 µM]	10.4%[57.1 µM]	2.8	-1.4	1.3%[57.1 µM]	-6.0%[58.9 µM]
CCOC(=O)c1ccc2c(c1)C1C=CCC1C(C(=O)O)N2 (stereo not drawn)	.	3.98µM*	.	.	.	.
SMILES	POLK inh	Pol beta inh	PI5P4Ka inh	PI4K2A block	POLH inh	Pol iota inh
CC1=C(C(=O)OCc2ccccc2)C(c2ccc(Br)cc2)NC(=O)N1CCCC(=O)O (stereo not drawn)	3.4%	24.6%	-79.9*	0.2	-12.1%	?
CCCC[C@@H]1CCCO[C@@](C(=O)NCc2ccc(C)o2)(C(F)(F)F)C1	-2.2%	.	-54.0*	-3.2	-17.5%	10.6%
COc1ccccc1C(=O)Nc1cccc(C(=O)OCc2cc(=O)n3c4c(sc3n2)CCCC4)c1	-1.7%[60.1 µM]	-1.1%	.	-1.9	-3.0%	7.6%
COc1ccccc1/C=c1\sc2nc(-c3ccccc3OC)nn2c1=O	-7.8%	2.8%	9.2	115.2	-2.1%	-5.2%
O=C(O)c1ccc(S(=O)(=O)N(CCc2ccccc2)Cc2ccc(Cl)cc2)cc1	-12.1%	50.1µM*	13.3	-2.0	0.4%	0.7%
COc1cc2cc(Oc3ccc4ccc(=O)oc4c3)c(=O)oc2cc1OC(=O)C=C(C)C	.	14.1µM*	.	.	.	.
O=[N+]([O-])c1ccc(/C=C/C2=NN(c3ccccc3)C(c3ccco3)C2)o1 (stereo not drawn)	?	?	-62.3*	-3.1	?	?
CCN(Cc1ccccc1)C(=O)Cn1c(=O)n(-c2ccc(Cl)cc2)c(=O)c2c(C)c(C(=O)N(C)C)sc21	-0.1%[60.1 µM]	5.0%	.	-3.9	-9.8%	?
Cc1cccnc1NC(=O)c1ccc(OCc2c(C)noc2C)cc1	-13.4%	0.5%	-3.9	-3.8	-7.0%	11.7%
COc1ccc(/C=N/NC(=O)c2ccccc2O)cc1Cn1cc([N+](=O)[O-])cn1	-3.7%	56.2µM*	-6.1	-3.2	17.9%	-6.6%
N#Cc1cc(N2CCCCC2)c([N+](=O)[O-])cc1C#N	-10.4%[60.1 µM]	2.1%	0.7	-0.4	-5.2%	-10.7%
CCOC(=O)[C@@](C)(N)Cc1ccc(O)c(O)c1	.	.	.	-1.1	.	.
COc1cc2cc(Oc3ccc4ccc(=O)oc4c3)c(=O)oc2cc1OC(C)=O	-17.5%	0.3%	-4.5	-0.4	?	-6.1%
CCOC(=O)c1c(N)n(C2CC(C)(C)NC(C)(C)C2)c2nc3ccccc3nc12	-8.3%	28.2µM*	.	-13.0	-6.3%	?
COc1ccccc1C1C2=C(N=c3s/c(=C/c4cccc(OCC(=O)O)c4)c(=O)n31)c1ccccc1CC2 (stereo not drawn)	-30.8%	50.1µM*	?	-0.7	39.8µM*	?
NC(CSC(c1ccccc1)(c1ccccc1)c1ccc2c(c1)OCO2)C(=O)O (stereo not drawn)	.	.	?	-6.0	35.5µM*	.
Cc1cc(C(=O)O)ccc1-n1c(C)cc(/C=C(/C#N)C(=O)Nc2ccccc2)c1C	-9.4%	-5.3%	?	-4.8	?	79.4µM*
CC(=O)/C(=C/c1ccccc1)C(=O)Nc1ccccc1C	-18.2%	8.7%	0.4	-2.5	-1.4%	?
